In PubChem BioAssay (NCATS):
A number with no mark means an inactive call. Inconclusive results are not listed. Where a call stands in place of a potency, no number is given. The source made the active and inactive calls. Unless noted, calls follow the shape of the dose curve; as a rule, active = well fitted curve in the direction sought with a large enough effect; inconclusive = small, poorly fitted or top-dose-only effect, or another doubt; inactive = no such curve, though single readings can be large; an effect the other way counts as inactive or inconclusive.

Experiments:
[1] = qHTS for Inhibitors of Plasmodium falciparum (GB4) proliferation (AID 504315); also: nearly all actives have a fitted effect of over 50% in size
Procedure, shortened: (§1)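 Erythrocytes infected with P. falciparum line (0.3% parasitemia, 2.5% hematocrit final) incubated with compounds 72 h at 37 °C, 5% CO2; SYBR Green lysis buffer added, fluorescence read next day. Normalized to 0.29 uM artemisinin and DMSO.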

[2] = qHTS for Inhibitors of Plasmodium falciparum (7G8) proliferation (AID 504316); also: potency is read from the fitted curve at half-maximal effect; nearly all actives have a fitted effect of over 65% in size
Procedure, shortened: as §1

[3] = qHTS for Inhibitors of Plasmodium falciparum (CP250) proliferation (AID 504320)
Procedure, shortened: as §1

[4] = molecular target: Atrial natriuretic peptide receptor 1 (Homo sapiens) (UniProt P16066); assay: Natriuretic polypeptide receptor (hNpr1) antagonism - Pilot CMLD screen (AID 1347052; calls by dose curve;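 also: HEK293 cells with hNpr1 stimulated by hNppA peptide at 0.1 nM; cGMP level read as GloSensor luciferase luminescence after agonist stimulation; series mostly up to about 9.2 µM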)
Sequence of Atrial natriuretic peptide receptor 1 (Homo sapiens) (P16066 whole entry, looked up): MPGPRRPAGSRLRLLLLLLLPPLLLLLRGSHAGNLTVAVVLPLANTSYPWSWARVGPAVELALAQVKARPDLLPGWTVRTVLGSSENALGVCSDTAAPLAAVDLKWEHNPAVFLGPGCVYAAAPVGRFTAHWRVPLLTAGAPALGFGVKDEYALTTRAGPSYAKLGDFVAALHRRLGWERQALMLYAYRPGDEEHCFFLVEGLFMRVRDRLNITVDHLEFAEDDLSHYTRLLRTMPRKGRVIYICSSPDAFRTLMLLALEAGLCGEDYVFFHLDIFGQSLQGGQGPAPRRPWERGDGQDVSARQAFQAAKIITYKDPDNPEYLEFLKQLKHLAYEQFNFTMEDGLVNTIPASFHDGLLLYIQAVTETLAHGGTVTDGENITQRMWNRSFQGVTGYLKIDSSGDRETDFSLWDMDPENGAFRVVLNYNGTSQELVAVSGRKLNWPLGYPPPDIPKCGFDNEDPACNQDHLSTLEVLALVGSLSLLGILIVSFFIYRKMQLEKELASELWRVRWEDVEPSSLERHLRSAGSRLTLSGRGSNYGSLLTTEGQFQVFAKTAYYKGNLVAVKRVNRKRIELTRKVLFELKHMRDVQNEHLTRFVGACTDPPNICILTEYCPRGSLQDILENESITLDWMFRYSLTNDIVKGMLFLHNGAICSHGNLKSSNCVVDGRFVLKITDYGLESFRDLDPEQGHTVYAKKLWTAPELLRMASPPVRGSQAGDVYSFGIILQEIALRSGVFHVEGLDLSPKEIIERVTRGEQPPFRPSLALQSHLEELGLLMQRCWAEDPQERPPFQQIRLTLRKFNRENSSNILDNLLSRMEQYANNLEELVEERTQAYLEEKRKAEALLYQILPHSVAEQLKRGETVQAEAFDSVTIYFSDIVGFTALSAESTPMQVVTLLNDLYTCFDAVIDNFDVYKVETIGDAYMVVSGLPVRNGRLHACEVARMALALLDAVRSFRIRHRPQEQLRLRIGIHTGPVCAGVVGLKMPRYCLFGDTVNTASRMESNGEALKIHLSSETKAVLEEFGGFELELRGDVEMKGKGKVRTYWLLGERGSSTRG

[5] = qHTS for Inhibitors of Plasmodium falciparum (HB3) proliferation (AID 504318); also: nearly all actives have a fitted effect of over 60% in size
Procedure, shortened: as §1

[6] = molecular target: Cytochrome P450 3A4 (Homo sapiens) (UniProt P08684); assay: qHTS Assay for Activators of Cytochrome P450 3A4 (AID 885); also: nearly all actives have a fitted effect of over 65% in size
Sequence of Cytochrome P450 3A4 (Homo sapiens) (P08684 whole entry, looked up): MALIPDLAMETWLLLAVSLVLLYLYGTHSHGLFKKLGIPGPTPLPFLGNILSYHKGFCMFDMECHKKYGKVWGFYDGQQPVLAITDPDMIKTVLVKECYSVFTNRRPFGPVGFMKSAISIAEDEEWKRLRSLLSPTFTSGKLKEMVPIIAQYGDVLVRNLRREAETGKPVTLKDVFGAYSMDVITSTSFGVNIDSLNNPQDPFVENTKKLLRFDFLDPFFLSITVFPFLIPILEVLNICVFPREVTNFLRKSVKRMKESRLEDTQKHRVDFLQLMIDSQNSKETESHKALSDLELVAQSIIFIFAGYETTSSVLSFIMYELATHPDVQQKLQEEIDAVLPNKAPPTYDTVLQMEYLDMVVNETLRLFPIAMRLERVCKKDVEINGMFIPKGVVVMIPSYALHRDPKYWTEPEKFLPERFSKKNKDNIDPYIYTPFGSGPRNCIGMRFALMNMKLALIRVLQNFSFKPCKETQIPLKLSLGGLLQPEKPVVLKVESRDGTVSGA
Procedure, shortened: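 Steps: enzyme/substrate mix dispensed; compound added, 10 min RT; NADPH regeneration solution added, 60 min RT; luciferin detection buffer stops reaction; 20 min later luminescence measured.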

Compound: C=CCNC(=O)N1CCc2nc(-c3ccc(OC)cc3C)c3c(c2C1)CO[C@@H](c1ccccc1)C3
- Potency [1]: inactive
- Potency [2]: 1.51 µM (active)
- Potency [3]: inactive
- Potency [4]: inactive

Compound: CCN1C(=NCCCOC(C)C)N[C@@H](CCc2ccccc2)[C@H](C(=O)NCCCOC(C)C)[C@H]1C
- Potency [1]: inactive
- Potency [5]: inactive
- Potency [4]: inactive

Compound: Cc1ccc2[nH]c3nc(CCCn4ccnc4-c4ccccc4)nnc3c2c1
- activity change, positive = activation [6]: -50.4% [at 11.4 µM]

Compound: COC1=C[C@@H](C(=O)N[C@H]2CCCC[C@H]2NC(C)=O)[C@]2(C)Cc3ccccc3[C@H]2CC1=O
- Potency [1]: inactive
- Potency [3]: inactive
- Potency [4]: inactive

Compound: CC(C)=CCCC(C)=CCN1C(=O)[C@@]2(CC(C)=C[C@@H](COCc3ccccc3)O2)c2ccccc21
- Potency [1]: inactive
- Potency [3]: inactive
- Potency [4]: inactive

Compound: C=C[C@H]1CCC=C2C(=O)CCC[C@H]21
- Potency [2]: 1.9 µM (active)
- Potency [4]: inactive

Compound: COc1ccc2c3c(c(=O)oc2c1)[C@H]1O[C@](c2ccsc2)(Cc2cc(C#N)ccc21)O3
- Potency [1]: inactive
- Potency [3]: inactive
- Potency [4]: inactive

Compound: COc1ccc(O[C@H]2C=C[C@@H](c3ccccc3)O[C@H]2COC(=O)CCC(C)=NOC[C@@H](C)[C@H](OCc2ccccc2)C(C)C)cc1
- Potency [2]: 1.9 µM (active)
- Potency [4]: inactive

Compound: COc1ccc(O[C@H]2C=C[C@@H](c3ccccc3)O[C@H]2COC(=O)CCC(C)=NO[C@@H]2O[C@H](COC(C)=O)[C@@H](OC(C)=O)[C@H](OC(C)=O)[C@@H]2OC(C)=O)cc1
- Potency [1]: inactive
- Potency [3]: inactive
- Potency [4]: inactive
